Compound activity from PubChem.
Avidin fluor – compound fluoresces at 488/530 nm on avidin beads; compound fluorescence 488/530 nm, flow cytometry; active compounds read high; fluorescence (KMESF) at 10 µM; 220,000 compounds, 0.38% hits; AID 1775; in the data active means fluorescence above about 47
RGS4-Gao reg – human RGS4-Galphao interaction regulation. P09471. Multiplexed bead flow cytometry, RGS4-Galphao binding; actives lie on both sides. binding response (% of control), % at 10 µM. 220,000 compounds, 0.33% hits; in the data active means binding response below about 49% or above about 150%; inactive means in between;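 further: fluorescent Galphao activated with aluminum fluoride binding bead-coupled RGS4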
Target sequence (P09471 whole entry, looked up): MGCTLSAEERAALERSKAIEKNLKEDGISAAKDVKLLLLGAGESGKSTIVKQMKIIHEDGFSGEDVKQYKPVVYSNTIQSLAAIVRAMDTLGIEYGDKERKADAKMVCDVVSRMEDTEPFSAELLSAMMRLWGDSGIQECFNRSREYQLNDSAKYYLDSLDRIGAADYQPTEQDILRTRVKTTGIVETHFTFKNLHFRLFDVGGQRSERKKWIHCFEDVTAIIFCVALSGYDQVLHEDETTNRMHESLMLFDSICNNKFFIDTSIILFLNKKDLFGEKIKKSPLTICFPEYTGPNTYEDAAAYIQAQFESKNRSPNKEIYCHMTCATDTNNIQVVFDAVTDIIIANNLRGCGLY
RGS16-Gao HTS – modulates binding between human RGS16 and Galphao | O15492+P09471 | bead-based flow cytometry RGS16-Galphao binding, fluorescence; actives lie on both sides | binding response (% of control), % at 10 µM | 220,000 compounds, 0.38% hits;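 further: Galphao activated by GDP with aluminum fluoride before binding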
RGS7-Gao – human RGS7-Galphao interaction regulation; P09471; 220,000 compounds, 0.35% hits; Multiplexed bead flow cytometry, RGS7-Galphao binding; actives lie on both sides; binding response (% of control), % at 10 µM; in the data active means binding response below about 49% or above about 150%; inconclusive means no clear call, values can overlap the other calls; inactive means in between;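 further: fluorescent Galphao held in activated GDP-AlF4 state binding bead-coupled RGS7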
GSH fluor – compound fluoresces at 488/530 nm on GSH beads; 190,000 compounds, 0.25% hits; GSH beads flow cytometry, compound fluorescence 488/530 nm; active compounds read high; fluorescence (KMESF) at 10 µM; in the data active means fluorescence above about 89;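 further: glutathione beads carrying GST-tagged Bcl family fusion proteins plus one bare bead set; values are compound well signal with DMSO vehicle wells as background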
RGS8-Gao – human RGS8-Galphao interaction regulation; P09471; multiplexed bead flow cytometry, RGS8-Galphao binding; actives lie on both sides; response (percent of control binding), % at 10 µM; 220,000 compounds, 0.34% hits; AID 1423; in the data active means response below about 60% or above about 140%; inactive means in between;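 further: Galphao activated as the GDP aluminium fluoride complex binding bead-coupled RGS8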
RGS4-Gao HTS – RGS4-Galphao interaction regulator (human) | shares compounds with RGS16-Gao HTS | multiplexed bead flow cytometry, RGS–Galpha-o binding | RGS4–Galpha-o binding response, % at 10 µM | 1,600 compounds, 99% hits;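 further: fluorescently labeled Galpha-o bound to GDP with aluminium fluoride binding biotinylated RGS beads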
Target sequence (P09471 whole entry, looked up): as above
Target sequence (P49798 whole entry, looked up): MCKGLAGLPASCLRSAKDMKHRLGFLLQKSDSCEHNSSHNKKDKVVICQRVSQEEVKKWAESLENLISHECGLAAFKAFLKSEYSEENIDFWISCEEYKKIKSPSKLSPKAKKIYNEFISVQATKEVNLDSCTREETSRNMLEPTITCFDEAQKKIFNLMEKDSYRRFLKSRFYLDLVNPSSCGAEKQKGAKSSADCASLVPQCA
Biotin-avidin – biotin-avidin bead binding disruption counter-screen. shares compounds with RGS16-Gao HTS. streptavidin beads, fluorescein-biotin binding, flow cytometry. inhibition, % at 10 µM. 1,700 tested, under 10 active. AID 1783;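 active means inhibition above 50%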;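 further: median green fluorescence of gated singlet beads compared with DMSO control wells; 0% = DMSO wells and 100% = complete loss of bead fluorescence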
RGS8-Gao confirm – confirmation of regulators of human RGS8-Galphao interaction | shares compounds with RGS16-Gao HTS | binding response (% of control), % at 10 µM | bead-based flow cytometry RGS8-Galphao binding, fluorescence; actives lie on both sides | AID 1836 | 1,700 compounds, 3% hits; in the data active means binding response below about 72% or above about 130%; inactive means in between;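 further: Galphao activated as GDP AlF4 complex before binding bead RGS8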
RGS7-Gao single – confirmation of regulators of human RGS7-Galphao interaction; bead-based flow cytometry RGS7-Galphao binding; actives lie on both sides; response (percent of control binding), % at 10 µM; 1,700 compounds, 7.8% hits; shares compounds with RGS16-Gao HTS; in the data active means response below about 75% or above about 130%; inactive means in between;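 further: fluorescent Galphao activated with GDP and aluminum fluoride binding bead-coupled RGS7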
RGS16-Gao conf – RGS16-Galphao interaction regulation, single point confirmation; shares compounds with RGS16-Gao HTS; bead-based flow cytometry, RGS16-Galphao binding; actives lie on both sides; response (% of control binding), % at 10 µM; 1,700 compounds, 4% hits; AID 1838; in the data active means response below about 74% or above about 130%; inactive means in between;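 further: Galphao activated as the GDP aluminium fluoride complex binding bead-coupled RGS16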
RGS4-Gao confirm – confirmation of regulators of human RGS4-Galphao interaction; shares compounds with RGS16-Gao HTS; RGS4-Galphao binding, multiplexed bead flow cytometry; actives lie on both sides; binding response (% of control), % at 10 µM; 1,700 compounds, 4% hits; in the data active means binding response below about 74% or above about 130%; inactive means in between
RGS19-Gao single – confirmation of regulators of human RGS19-Galphao interaction. shares compounds with RGS16-Gao HTS. bead-based flow cytometry RGS19-Galphao binding; actives lie on both sides. response (percent of control binding), % at 10 µM. 1,700 compounds, 5% hits. AID 1841; in the data active means response below about 50% or above about 160%; inactive means in between;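 further: 100% = no compound control and 0% = blank background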
* marks the source's active call; other numbers are inactive results; ? = inconclusive; / = no result given; [ ] = dose if it differs, or a comment. Shown are actives, neighbours in structure and some others; about 1.2% of the full set was active somewhere. Unless noted, how the calls were made is not given here.

SMILES	Avidin fluor	RGS4-Gao reg	RGS16-Gao HTS	RGS7-Gao	GSH fluor	RGS8-Gao	Biotin-avidin	RGS8-Gao confirm	RGS7-Gao single	RGS16-Gao conf	RGS4-Gao confirm	RGS19-Gao single	others
COc1ccc(CCNC(=O)CNC(=O)Cn2ccc3ccccc3c2=O)cc1OC	5	97	97	?	/	99	/	/	/	/	/	/
O=C(COc1ccc2ccccc2c1)NCCc1ccc2c(c1)OCCO2	8	31*	113*[activator]	99	13	106*[activator]	-2	108	110	107	109	110
CCc1ccc(/C=N/n2c(C)cc(C)c(C#N)c2=O)cc1	16	103	108	102	11	102	/	/	/	/	/	/
Cc1cc(NC(=O)CSc2nnc3c4c(C)c(C)sc4ncn23)no1	111*	114	103	188*[activator]	29	100	0	105	103	104	102	95	RGS4-Gao HTS=114*
CC(C)OCCCNC(=S)NNC(=O)c1ccc(Cl)c(Cl)c1	2	98	96	91	7	97	/	/	/	/	/	/
Cc1cc(NC(=O)CSc2nnc(-c3ccco3)o2)no1	/	100	/	96	44	102	4	95	80	89	86	71
COc1ccc(C2CC(c3cccs3)=NN2C(=O)COC(=O)c2cncc(Br)c2)cc1OC (stereo not drawn)	9	103	100	?	14	102	/	/	/	/	/	/
CC1(C)Cc2c(sc(NC(=O)/C=C/C(=O)O)c2C#N)CO1	4	102	103	?	/	102	/	/	/	/	/	/
CCOC(=O)C(=O)c1csc(NC(=O)CCSc2ccc(C)cc2)n1	5	100	100	106	20	101	/	/	/	/	/	/
C/C(=N\N=C(N)N)c1ccc(C)c(C)c1	3	104	102	?	/	104	/	/	/	/	/	/
Cc1ccc(C2=NNC(=O)C(P(=O)(c3ccccc3)c3ccccc3)C2)cc1 (stereo not drawn)	11	103	103	98	10	101	/	/	/	/	/	/
O=C(O)/C=C\c1ccccc1Oc1ccc(F)cc1	89*	127	101	167*[activator]	70	100	1	103	86	98	97	98	RGS4-Gao HTS=127*
O=[N+]([O-])c1cc(S(=O)(=O)N2CCCCC2)ccc1NCCCN1CCOCC1	24	100	101	98	15	99	/	/	/	/	/	/
O=C(O)/C=C/C(=O)N1CCN(S(=O)(=O)c2cccc(C(F)(F)F)c2)CC1	10	100	105	98	23	101	/	/	/	/	/	/
CC(=O)NNc1cc(C)nc(N)n1	8	96	94	?	/	97	/	/	/	/	/	/
COc1cccc(/C=N/NC(=O)c2ccccc2)c1OS(=O)(=O)c1ccccc1	9	91	25*	89	7	75	-1	101	100	97	100	100	RGS4-Gao HTS=91*
Cn1c(=O)c(Oc2ccc(Cl)cc2)c(O)c2ccccc21	3	103	115	102	10	106	/	/	/	/	/	/
CCCn1c(N)c(C(=O)CSc2nc3ccccc3c(=O)n2Cc2ccccc2)c(=O)[nH]c1=O	64*	227*[activator]	354	158*[activator]	16	112	2	89	65*	78	78	48*
CN(C)S(=O)(=O)N1C(=O)c2ccccc2C1=O	7	101	97	?	/	101	/	/	/	/	/	/
O=C(CCn1nnc2ccccc21)N1CCN(c2ccccc2)CC1	/	/	/	/	43	/	0	102	106	102	102	102
Cc1cc(C)nc(/N=C2\NC(=O)CC3C(=O)NCCN23)n1 (stereo not drawn)	4	21*	10*	12*	24	13*	0	105	95	101	102	79
CCC1CCC2(CC1)NC(CO)(CO)CO2 (stereo not drawn)	26	115	318	119	23	145*[activator]	0	107	106	109	106	100	RGS4-Gao HTS=115*
N=C1C2=C3Sc4ccccc4N3CCCC2=NN1c1cccc(S(=O)(=O)O)c1	-2	-11*	-6.4*	?	/	8.6*	-1	100	97	100	99	85
NS(=O)(=O)c1ccc(NC(=O)c2ccc(-c3ccccc3)cc2)cc1	10	98	101	100	57	100	/	/	/	/	/	/
Cc1ccc(C2(C)NC(=O)N(CC(=O)NCCC3=CCCCC3)C2=O)cc1 (stereo not drawn)	9	100	101	100	24	102	/	/	/	/	/	/
SMILES	Avidin fluor	RGS4-Gao reg	RGS16-Gao HTS	RGS7-Gao	GSH fluor	RGS8-Gao	Biotin-avidin	RGS8-Gao confirm	RGS7-Gao single	RGS16-Gao conf	RGS4-Gao confirm	RGS19-Gao single	others
Clc1cccc(-c2cc3nc4c(c(N5CCOCC5)n3n2)CCCC4)c1	35	100	102	100	19	101	/	/	/	/	/	/
COc1ccc(NC(=O)CN(C)C(=O)c2ccc(C)s2)cc1	11	99	101	103	11	101	/	/	/	/	/	/
C=C(C)c1cccc(C(C)(C)NC(=O)N2CCCCC2CC)c1 (stereo not drawn)	7	142	404	124	8	172*[activator]	/	/	/	/	/	/	RGS4-Gao HTS=142*
Cc1ccc2[nH]c(=O)c(C(c3nnnn3CC3CCCO3)N3CCCc4ccccc43)cc2c1 (stereo not drawn)	18	106	84	105	22	99	/	/	/	/	/	/
Cc1cccc(OC(C)C(=O)N(Cc2cccs2)C2CCS(=O)(=O)C2)c1C (stereo not drawn)	9	69	-16*	78	11	75	0	100	96	97	100	100	RGS4-Gao HTS=69*
O=C(c1ccco1)N1CCN(c2ccc([N+](=O)[O-])c(N3CCOCC3)c2)CC1	4	43*	50	31*	13	51*	-2	100	61*	83	77	66
C#CCNC(=O)C1=C[C@@H](C(C)(C)C)C[C@@H](OCc2ccc(CO)cc2)O1	0	30*	17*	21*	19	22*	0	100	103	101	101	97
O=C(O)[C@H]1Cc2ccccc2CN1S(=O)(=O)c1ccc(F)cc1	7	99	30	?	/	100	-2	110	123	109	115	119
